The full ranking holds about 33,000 sequences; the median of “E-score (-0.5 to 0.5)” is about -0.011, and the highest 2% start at about 0.28. The list comes from a sample in which the highest values are over-represented; it also holds similar and randomly drawn sequences.
The sequences below were run against T1, Gcr1 (UniProt P07261) (assay: PBM E-score (8-mer binding enrichment) (E-score (-0.5 to 0.5)); higher = stronger / more preferred TF binding). Settings: protein concentration: 100 nM; construct: GST-full length.
T1 sequence: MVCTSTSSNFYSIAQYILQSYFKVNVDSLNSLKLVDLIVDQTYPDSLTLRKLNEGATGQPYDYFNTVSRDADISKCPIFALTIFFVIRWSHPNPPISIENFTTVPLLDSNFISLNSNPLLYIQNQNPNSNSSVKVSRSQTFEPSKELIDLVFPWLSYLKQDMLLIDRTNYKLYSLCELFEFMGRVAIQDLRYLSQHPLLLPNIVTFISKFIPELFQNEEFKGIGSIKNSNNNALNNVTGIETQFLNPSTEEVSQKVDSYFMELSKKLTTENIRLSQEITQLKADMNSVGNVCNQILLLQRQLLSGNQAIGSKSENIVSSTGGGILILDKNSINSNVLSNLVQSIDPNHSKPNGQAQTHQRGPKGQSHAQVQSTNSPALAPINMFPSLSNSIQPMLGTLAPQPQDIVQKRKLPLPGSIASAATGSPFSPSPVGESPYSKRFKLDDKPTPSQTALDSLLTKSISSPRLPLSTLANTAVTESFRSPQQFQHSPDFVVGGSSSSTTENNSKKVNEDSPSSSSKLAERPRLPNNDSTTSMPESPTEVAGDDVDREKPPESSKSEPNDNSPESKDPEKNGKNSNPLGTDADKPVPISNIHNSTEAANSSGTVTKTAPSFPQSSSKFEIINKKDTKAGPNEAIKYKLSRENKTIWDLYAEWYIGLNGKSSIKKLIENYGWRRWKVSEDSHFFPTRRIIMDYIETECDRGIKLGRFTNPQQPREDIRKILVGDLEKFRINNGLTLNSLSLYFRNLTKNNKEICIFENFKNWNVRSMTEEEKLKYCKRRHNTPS
Description: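 Universal 'all 10-mer' protein binding microarrays (Agilent AMADID 015681) probed with GST-tagged S. cerevisiae TFs (full-length or DBD) made by in vitro transcription/translation (PURExpress), about 100-200 nM. Bound TF was detected with fluorescent anti-GST. Each ungapped 8-mer (which stands for itself and its reverse complement) is scored by the PBM enrichment score (E-score), a modified Wilcoxon-Mann-Whitney statistic from -0.5 to +0.5, computed with the Universal PBM Analysis Suite. Scale: above 0.35 generally sequence-specific binding.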

| Sequence | PBM E-score |
| --- | --- |
| CGGCATCC | 0.444 |
| GCCAAAAA | 0.288 |
| TGCTTCCA | 0.146 |
| GGGGAGCA | -0.103 |
| AATAGCGC | 0.0793 |
| CAGCAACG | 0.0545 |
| CTGGGCAC | 0.239 |
| CAAAGGCG | -0.134 |
| TAATTGAA | 0.228 |
| ATATAGAG | 0.133 |
| ACCACTAC | 0.129 |
| GTCAGGAA | 0.104 |
| TCCCTCAA | 0.00435 |
| GGGAACGA | -0.0791 |
| AGGGCATC | 0.129 |
| CAACTTCC | 0.321 |
| AGAGCTTC | 0.267 |
| AAACCAAC | 0.0391 |
| ACCATTTA | 0.0518 |
| AGGGGAAC | -0.00862 |
| CAACTTAC | -0.127 |
| AGGAGCCA | 0.214 |
| CGTATCTA | 0.0661 |
| ACAAGAAG | 0.415 |
| AAGGTATC | 0.158 |

| Sequence | PBM E-score |
| --- | --- |
| AGCTTCAA | 0.0987 |
| AAGCCGAT | -0.0786 |
| GCCAGCTA | -0.135 |
| GGTGGAAC | 0.0244 |
| CATACGCA | 0.0448 |
| AGCACCTA | 0.241 |
| GGGCTCCA | 0.318 |
| CAATAGCG | 0.025 |
| ACACGCAG | 0.323 |
| AGACGCCG | 0.421 |
| ACTGGACG | 0.303 |
| AGTGGATC | 0.286 |
| AAGATGCT | 0.288 |
| AGAAGAAC | 0.13 |
| CCTTCTCA | -0.156 |
| TGGAACAA | -0.0703 |
| ACAGAGGT | 0.0543 |
| AAGGAAGA | -0.00011 |
| CGTAGTGA | -0.043 |
| CCGAATCC | 0.133 |
| AAGTGAAC | -0.0708 |
| CCTCGAGC | -0.102 |
| GGCATTTA | -0.124 |
| CACCGGAA | 0.266 |
| CAGGATCG | 0.154 |

| Sequence | PBM E-score |
| --- | --- |
| AGCAGCCA | 0.35 |
| AATAGATC | -0.0063 |
| AGGCGCCA | 0.268 |
| CGATTCCC | 0.0331 |
| TGGCACCA | 0.321 |
| ACAGCACA | -0.109 |
| AATGGTGG | -0.00912 |
| AACGAGGG | 0.0827 |
| CATACTGG | 0.209 |
| GTTCCTTA | 0.0517 |
| ATATCCCA | 0.116 |
| GAGAGTGA | -0.261 |
| TGAACCAA | 0.022 |
| GTCAGAAA | 0.0237 |
| ACCGTCCT | -0.196 |
| TCCACTCA | 0.189 |
| AGTCTATG | -0.147 |
| AGGAGTCA | -0.0283 |
| GGATACCA | 0.33 |
| CTGGATCA | -0.0687 |
| CGCCATAG | -0.14 |
| TGGCGCAA | -0.0289 |
| ACGAATCT | 0.122 |
| GCCAGAAA | 0.236 |
| AGCAGCAA | 0.0994 |

| Sequence | PBM E-score |
| --- | --- |
| CCGCAGCG | 0.0315 |
| GGACGCCA | 0.418 |
| AGGCCAGG | -0.25 |
| AGGAGTCG | -0.069 |
| ACTCCAAA | 0.116 |
| CGATGCCC | 0.0343 |
| CCCTATAA | 0.141 |
| CCTGGATC | -0.00306 |
| CGCATCCA | 0.323 |
| AGCTTCTA | 0.297 |
| CCGTTAGG | 0.0609 |
| AGCCACTG | 0.11 |
| AATAGAGT | 0.0735 |
| ACCCCTGA | 0.0403 |
| CGATAGAG | -0.0218 |
| ATTCCGAA | 0.147 |
| GCCGCAGC | 0.0591 |
| CGAGACGC | 0.131 |
| GAATGGCC | -0.116 |
| ACTCCCTA | -0.0517 |
| ATATGAGG | 0.033 |
| CCACAATA | 0.3 |
| AAAAAAGT | 0.135 |
| GAGGATGC | 0.423 |
| CGCACCCC | 0.0174 |

| Sequence | PBM E-score |
| --- | --- |
| GGGAGCCA | 0.387 |
| CGGTGCAC | -0.105 |
| CATACCGA | 0.0765 |
| ATTAGACG | 0.295 |
| CAGGAAGG | 0.184 |
| GCCTGTAA | 0.109 |
| CTGGATTC | 0.361 |
| AGAGCCAC | 0.13 |
| CCGGCTTA | -0.0254 |
| ATCATAGG | 0.0674 |
| CAGATTCG | 0.037 |
| AGAAGCCA | 0.362 |
| CAGAGAAA | -0.0752 |
| AAATTTGC | 0.109 |
| AACTTCGG | -0.0312 |
| AAATCCAA | 0.142 |
| CGGACGTC | 0.134 |
| AACTGGAA | 0.342 |
| CGACGTCC | 0.0613 |
| CAATTAGC | -0.0933 |
| GACTGGCC | -0.151 |
| ATTTCGGG | 0.0915 |
| CAAGCCCC | -0.18 |
| CGTGCATC | 0.00547 |
| AGGTATCA | 0.0276 |

| Sequence | PBM E-score |
| --- | --- |
| AGTTATTC | 0.0537 |
| AGGTTCGG | -0.0598 |
| AGAGCATG | -0.0857 |
| AGGGCGTC | 0.26 |
| AGCTTCCA | 0.458 |
| GAAGCTGC | 0.406 |
| ATTGGAAC | 0.221 |
| AGTTCCCA | 0.22 |
| AAGCTTCC | 0.353 |
| CCGGCGTA | -0.139 |
| AGAAAAAC | 0.134 |
| CGGGCGGC | 0.0469 |
| AGCGTCCT | 0.426 |
| GGAGCGGA | 0.187 |
| CCACTTGA | 0.138 |
| AGGGAGCC | 0.296 |
| AATGGGAG | 0.0925 |
| GAGGGCGC | 0.114 |
| AAATCCCA | 0.107 |
| CGGTCTAG | -0.167 |
| CTTCCTAC | 0.18 |
| CTACTATA | 0.282 |
| CAATCGGG | 0.0633 |
| AGCCCCCG | -0.0643 |
| GAAGTAAA | -0.0223 |

| Sequence | PBM E-score |
| --- | --- |
| CGGGCTTC | 0.415 |
| GAAGCCGC | 0.439 |
| GAGGTTCC | 0.269 |
| GCGTCCAC | 0.339 |
| ACGCAGAT | 0.151 |
| AAATGCTT | -0.208 |
| CTGGAAGA | 0.0722 |
| CCGTTGAC | -0.121 |
| AATAGAGA | -0.0168 |
| CATTACAG | -0.0702 |
| CCCCGTCG | 0.00224 |
| GACAGGAA | 0.316 |
| ACAAGAAA | 0.155 |
| CACGCCCA | -0.107 |
| GGGAACCA | 0.314 |
| GAGGACAC | -0.225 |
| ATCGCCGG | 0.123 |
| AAGGTGTC | 0.0915 |
| TACCCGGA | -0.0492 |
| CTATATTA | 0.307 |
| CCTCCCCG | 0.0903 |
| AGGATTCC | 0.373 |
